Source: PubChem BioAssay
Only some compounds are listed: those with a hit (about 19% of all), similar ones and a draw of the others.
Cycloheximide cs: Cycloheximide Counterscreen for Small Molecule Inhibitors of Shiga Toxin. AID 2314, 2010. cell reporter, cycloheximide protein synthesis inhibition counterscreen. max response, %. actives 12% (n = 300,000); in the data active = max response mostly above about 13%, no sharp cut-off; inactive = mostly below about 14%; also: read at 38.3 µM for the half of the compounds with a filed dose; 0% is about no effect
AMA1 RON2 block: qHTS for Inhibitors of AMA1-RON; Towards Development of Antimalarial Drug Lead: Primary Screen; Potency, µM (titrated, usually from 58.2 µM), for inactives: at the highest dose activity change, negative = inhibition, usual class: inhibitors; actives 0.2% (n = 360,000); Plasmodium falciparum AMA1 (3D7) - RON2 peptide interaction; AlphaScreen AMA1-biotinylated RON2 peptide binding; AID 720542, 2013;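 also: potency is read from the fitted curve at half-maximal effect; 0% = vehicle wells and -100% = peptide control; nearly all actives have a fitted effect of over 45% in size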
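AMA1 (3D7) with his tag at 25 nM final met compounds first, then biotinylated RON2 peptide at 25 nM; detection used donor plus acceptor beads, 10 µg/mL apiece, read by AlphaScreen after 30 min at room temperature.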
SARS PLpro yeast: qHTS of Yeast-based Assay for SARS-CoV PLP. S. cerevisiae expressing SARS-CoV PLpro, growth rescue. Potency, µM (highest dose often 32.9 µM), inactives show at the highest dose activity, positive = growth rescue, hits mostly activators. actives 0.19% (n = 330,000). AID 485353, 2010; calls by dose curve; also: potency is read from the fitted curve at half-maximal effect; 0% is about no effect; nearly all actives have a fitted effect of over 55% in size
Shiga inhibitor: A qHTS for Small Molecule Inhibitors of Shiga Toxin; Vero cells, Shiga toxin protein synthesis inhibition reporter; inhibition, % at 38.7 µM; actives 9.2% (n = 290,000); AID 2315, 2010; in the data active = inhibition mostly above about 28%, no sharp cut-off; inactive = mostly below about 43%; also: 0% is about no effect
Pf growth 48h: Primary qHTS for delayed death inhibitors of the malarial parasite plastid, 48 hour incubation; P. falciparum luciferase growth in erythrocytes, 48 h; Potency, µM (doses to about 28.7 µM), without a hit: at the highest dose activity change, negative = inhibition, usual class: inhibitors; actives 5.9% (n = 310,000); AID 504832, 2011; also: potency is read from the fitted curve at half-maximal effect; % is scaled to controls: 0 for no effect and ±100 for the full control effect
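Luciferase-expressing parasites in RBCs, 2% Hct / 0.1% parasitemia final; RPMI 1640 + 0.5% Albumax; 37 C, 5% CO2, one generation; luminescence read-out, lower signal = inhibition.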
Pf growth 96h: Primary qHTS for delayed death inhibitors of the malarial parasite plastid, 96 hour incubation; P. falciparum luciferase reporter growth, 96 h; Potency, µM (series often up to 28.7 µM), inactives show at the highest dose activity change, negative = inhibition, actives largely listed as inhibitors; actives 6.9% (n = 320,000); also: potency is read from the fitted curve at half-maximal effect; % is scaled to controls: 0 for no effect and ±100 for the full control effect
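96 h incubation, 37 C, 5% CO2, of luciferase-reporter P. falciparum-infected RBCs (2% hematocrit, 0.05% parasitemia final) with test compounds; endpoint luminescence.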
Active calls of the source: *; i = inactive; ? = inconclusive; nt = not tested or not shown; [ ] = dose if it differs, or a comment. Unless noted, calls follow the shape of the dose curve; as a rule, active = well fitted curve in the direction sought with a large enough effect; inconclusive = small, poorly fitted or top-dose-only effect, or another doubt; inactive = no such curve, though single readings can be large; an effect the other way counts as inactive or inconclusive.

SMILES	Cycloheximide cs	AMA1 RON2 block	SARS PLpro yeast	Shiga inhibitor	Pf growth 48h	Pf growth 96h
CC(C)(C)Cc1c(C2CCCCC2)nc2ccc(Cl)cn12	nt	8%	nt	nt	nt	nt
Cc1ccc(Nc2nc(-c3c(C)nc4ncccn34)cs2)cc1	-1	-4%	-12%	-5	?	0%
CCN(Cc1ccc2c(c1)OCO2)C(=O)/C=C/c1cccc(Br)c1	7	-6%	-7%	-4	14%	1%
CC(O)CNCCOc1ccccc1OCc1ccccc1 (stereo not drawn)	1	-16%	0%	-9	-16%	46%
CN(C)CCN(C(=O)c1ccc(S(=O)(=O)N(C)c2ccccc2)cc1)c1nc2ccc(Cl)cc2s1	34*	13%	-3%	64*	-30%	?
COc1ccc(CN2C(=O)C(CC(C)C)Nc3ncnc(N4CCCCC4)c32)cc1 (stereo not drawn)	nt	2%	-2%	nt	?	?
CC(C)(C)CC(=O)NC(=S)NCCc1ccccc1	30*	41%	27%	62	-12%	12µM*
CN(CC(=O)Nc1cccc(F)c1)C(=O)CN1C(=O)C2CCCCC2C1=O (stereo not drawn)	nt	-8%	3%	nt	-19%	-23%
Cc1ccccc1CC1(CO)CCCN(C(=O)CCN2CCCO2)C1 (stereo not drawn)	17*	-7%	-4%	36*	5%	2.6µM*
COc1cccc(-c2nc(NCc3ccccc3)c3ccccc3n2)c1O	6	-5%	-1%	14	15µM*	?
CSCC[C@H](NC(=O)[C@@H]1Cc2ccccc2CN1)C(=O)Nc1ccc2c(c1)OCCO2	52*	41%	2%	87*	69%	90%
C/C(=N\NC(=O)c1ccccc1O)c1cccc(NC(=O)c2ccccc2)c1	19*	2%	-1%	42*	?	?
CCc1c(C)sc(NC(=O)CN2CCN(C(=O)c3ccco3)CC2)c1C(=O)OC	16*	-2%	-11%	37	?	19%
CCSc1nnc(NC(=O)c2ccccc2)s1	37*	12%[2.32 µM]	-47%	76*	88%	171%
CCN(CC)CCC(c1ccc(N(C)C)cc1)c1c(OC)cc(OC)c2c(C)cc(=O)oc12 (stereo not drawn)	-5	nt	nt	-12	nt	nt
O=C(Nc1cc(Cl)cc(Cl)c1)c1cnn2cccnc12	1	-3%	5%	-28	32%	-27%
COc1ccc(C2C(C(C)=O)=C(C)N=c3s/c(=C\c4ccc5c(c4)OCO5)c(=O)n32)c(OC)c1 (stereo not drawn)	nt	-5%	nt	nt	nt	nt
N#CC1=C(N)Oc2cc(N)ccc2C1c1ccc(F)cc1F (stereo not drawn)	-2	-7%	-5%	-2	1%	5.9µM*
CCOc1nc(NC2CCCCC2)nc(NC(C)(C)C)n1	-3	-4%	-14%	-3	?	-3%
CSCC(=O)Nc1nc(-c2ccc3c(c2)OCCO3)cs1	51*	-21%	-4%	119*	i	332%
CCCN(c1ccccc1F)S(=O)(=O)c1cc(-c2cc(C)no2)ccc1OC	7	-11%	-1%	-4	?	15µM*
Nc1nc2ccccc2n1/N=C/c1cccnc1	nt	1%	nt	nt	nt	nt
Cc1ccc(C2NC(=O)c3ccccc3O2)cc1 (stereo not drawn)	-2	0%	-4%	13	1%	?
Cc1ccc(C(=O)OC(C)C(=O)NC2CCCCC2)cc1S(=O)(=O)N1CCCCC1 (stereo not drawn)	nt	6%	1%	nt	7.4µM*	?
Cc1ccnc(NC(=O)COc2ccc(Cl)cc2)n1	25*	1%	0%	41	67%	42%
SMILES	Cycloheximide cs	AMA1 RON2 block	SARS PLpro yeast	Shiga inhibitor	Pf growth 48h	Pf growth 96h
O=C1NC(=Nc2ccccc2)S/C1=C/c1cccs1	41*	-6%	0%	69*	167%	31%
Cc1cc(C)cc(NC(=O)COC(=O)COc2ccc(N(C)S(=O)(=O)c3cccs3)cc2)c1	nt	-5%	-1%	nt	nt	nt
Cc1ccc(CN(Cc2ccco2)C(=S)NCC(=O)NCc2cccnc2)cc1	-3	4%	1%	13	-11%	-6%
CCN(CC)S(=O)(=O)c1ccc(N2CCCCC2)c(NC(=O)c2ccncc2)c1	12	12%	0%	35*	?	?
CCCC(=O)N1CCCC1(C)C(=O)Nc1cccc(OC(C)C)c1 (stereo not drawn)	nt	11%	nt	nt	nt	nt
CCS(=O)(=O)N1CCC(C(=O)Oc2ccccc2OC)CC1	-1	-9%	3%	-15	5%	13µM*
CC(=O)NC(CC(=O)N(Cc1ccccc1)c1ccc(C)cc1)c1ccccc1 (stereo not drawn)	3	11%	2%	-10	?	13µM*
O=C1N=C(N2CCCCC2)S/C1=C\c1ccncc1	-2	15%	0%	-11	?	?
CCOc1ccccc1CNC(=O)CN1C(=O)CSc2ccc(S(=O)(=O)N3CCOCC3)cc21	-1	-12%	5%	-3	-24%	?
CN(c1ccccc1)c1ccc(/C=N/NC(=O)CC#N)cc1	28*	-1%[2.32 µM]	9%	58*	-20%	-18%
CNC(=O)OCc1cocc1COC(=O)NC	nt	6%	nt	nt	nt	nt
COC(=O)N/N=C\c1ccc(OC/C=C/c2ccccc2)cc1	15*	-4%	10%	14	?	-25%
CC(C)Oc1ccc(C2c3c(oc4ccccc4c3=O)C(=O)N2CCCN2CCOCC2)cc1 (stereo not drawn)	17*	3%	-2%	54*	?	?
O=C(c1cccs1)N1CCCN(c2ncnc3scc(-c4ccccc4)c23)CC1	-1	-7%	2%	12	5.9µM*	10µM*
COc1cccc(OCc2cc(C(=O)N(Cc3ccccc3)CC3CC3)no2)c1	9	21%	4%	-7	-5%	?
O=c1c2c([nH]c3ccccc13)C(=C1CCCC1)CC2	1	?	-14%	-8	13µM*	0%
COc1ccc(Oc2nc(OC)cc(OC)n2)cc1	1	-1%	1%	-11	27%	-16%
Cc1nc(C)c(-c2csc(NCc3ccccc3)n2)s1	33*	-12%	-57%	31	?	-9%
CCCCn1c(N)c(N(CC(C)C)C(=O)CSc2nnc(C)n2-c2ccccc2)c(=O)[nH]c1=O	nt	-1%	nt	nt	nt	nt
C/C(=N\n1cnnc1)c1ccccc1	-7	-7%	-1%	6	8%	21%
CC(=NCCCn1ccnc1)c1c(O)n(Cc2ccccc2)c(=O)[nH]c1=O	11	-6%	1%	15	nt	-17%
